# Assay results taken from the OligoGym collection.
# Molecular target: DNAJC8
# Experiment: pooled miR-30 sensor sort-seq; sequence = guide strand
# Conditions: shRNA
# Note: reference of the scale not given here.
row,Sequence,sensor-assay potency score (higher = more potent)
1,TTTTTCTTGAGCTTCAATCTCT,0.129
2,TTGGCTTGGAAGTTTCGCCAGC,-0.414
3,TGTAACTTCAGGATCTATCTGA,0.809
4,TTTCTAACCATCACAATTCAGT,-0.77
5,TTTCACAGTGTGTTCCACGTAT,0.15
6,TTGTCGTTTCCTTTCATGCATC,-1.33
7,TTTTTCGAAGTTAGAACCGAGT,-0.8

# Molecular target: DNAL4
# Experiment: as above
# Conditions: shRNA
row,Sequence,sensor-assay potency score (higher = more potent)
1,TCGTGGGTGATCTCAAACCCAA,-1.47
2,TAGAGGAGGTTCTTCACCTCGT,0.0799
3,ATAATCAGCCTCATCTTTCTTC,0.738
4,TCTCTTTGATCATCTTGGCGGC,-0.315
5,TATATAAATAAGACCGCTGTGT,-0.264
6,ATTGTCTCTTTGATCATCTTGG,0.417
7,ACTTCTTGTCCATTGTCTCTTT,-0.545
8,TCTTTGATCATCTTGGCGGCGC,-0.0929
9,TTGTTGTTGGAGAATTTCTCAC,-0.596
10,TCTGCAGTCGCTTATAATCAGC,-1.4
11,TTGTCTCTTTGATCATCTTGGC,-0.232

# Molecular target: DNASE2B
# Experiment: as above
# Conditions: shRNA
row,Sequence,sensor-assay potency score (higher = more potent)
1,TTGGTGTGTCCATACTTTCTGC,-0.698
2,ATAATCATAGCCTTCTTCCGGA,0.631
3,TTTTATATTGTAGACATGGTAA,-1.07
4,TTGAACTCTGTTCCACAGCAGT,-0.963
5,TAGGTCTCCAATACATGTCCAG,-0.704
6,TTGTATATTAGATAGGCTGTGT,0.0611
7,TAACAAGTGTGTCTTCAGCCGT,-0.785
8,TCTAGTTGTAGAGTCTAGGTAC,0.705
9,TACTCTTAGAGGCATATGCTTC,-0.938
10,TATAGCTGTTGTAATGTCCTTC,0.757
11,TTTAATTGCTTTTATATTGTAG,-0.233
12,TTCTGTTAACAAGTGTGTCTTC,-0.13

# Molecular target: DNMT3L
# Experiment: as above
# Conditions: shRNA
row,Sequence,sensor-assay potency score (higher = more potent)
1,TTGAAATATTCTCTTAGGGGGA,-0.387
2,TTCTGTTGAAAAATACTTGAAA,-0.77
3,ATGTCTTCTATATTTCGCTGGT,-0.668
4,AACTGGAACAGGTACCAGCTGG,-0.764
5,TATGCAATAAGATCTCTGCCTG,-0.0706
6,TGGAACTGGAACAGGTACCAGC,-1.35
7,AATACTTGAAATATTCTCTTAG,0.0137
8,TTGGTACCCGTCATCGTCGTAC,-0.554
9,TGAACCTGGAGACTTCCGCAGC,-0.928
10,TATATTTCGCTGGTTAGCCTTG,-0.491
